Screens as filed in PubChem.
Beta cell apopt: inhibitors of cytokine-induced beta cell apoptosis, primary screen, luminescence; INS-1E cytokine-induced death, ATP luminescence, 48 h; percent of positive-control rescue, neutral wells zero; protection from apoptosis, % (test concentration not listed); 300,000 tested, 0.8% active; AID 435005, 2010;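 active = Every replicate reaches about 75%, or at least half do and their mean reaches it too, limit read from the data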;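 note: 0% = cytokine-treated negative control wells and 100% = positive control rescue; higher means more ATP so stronger rescue from cytokine killing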
CSC inhib: cancer stem cell viability inhibitors, primary screen, luminescence; cancer stem cell-like cells viability; inhibition, % at 7.5 µM; 300,000 tested, 1.1% active; AID 2717, 2010; in the data active = inhibition above about 75%; tested in HMLE shEcad cells
Mdm2 MdmX PPI: inhibitors of human Mdm2-MdmX association, primary screen, cell-based, luminescence, split luciferase, SaOS-2, uHTS; Protein Mdm4 (Homo sapiens) + E3 ubiquitin-protein ligase Mdm2 (Homo sapiens), …; SaOS-2 split-luciferase Mdm2/MdmX complementation; inhibition, % at 8 µM; 330,000 tested, 3% active; AID 485346, 2010;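 active = inhibition of at least 50% at 8 µM in the primary screen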
Target sequence (O15151 whole entry, looked up): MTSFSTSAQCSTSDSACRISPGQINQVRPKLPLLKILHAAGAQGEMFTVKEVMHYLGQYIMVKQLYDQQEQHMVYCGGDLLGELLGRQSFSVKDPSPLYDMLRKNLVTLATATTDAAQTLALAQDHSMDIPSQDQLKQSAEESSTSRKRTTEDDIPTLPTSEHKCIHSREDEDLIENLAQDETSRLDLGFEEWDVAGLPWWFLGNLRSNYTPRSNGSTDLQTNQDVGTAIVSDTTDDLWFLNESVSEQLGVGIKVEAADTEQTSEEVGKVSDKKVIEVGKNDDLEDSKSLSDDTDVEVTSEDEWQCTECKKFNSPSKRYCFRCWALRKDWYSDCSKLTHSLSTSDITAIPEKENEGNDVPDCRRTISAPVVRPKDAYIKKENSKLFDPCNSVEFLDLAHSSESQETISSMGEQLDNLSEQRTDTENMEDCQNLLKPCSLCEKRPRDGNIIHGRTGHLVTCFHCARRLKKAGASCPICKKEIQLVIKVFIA
Target sequence (Q00987 whole entry, looked up): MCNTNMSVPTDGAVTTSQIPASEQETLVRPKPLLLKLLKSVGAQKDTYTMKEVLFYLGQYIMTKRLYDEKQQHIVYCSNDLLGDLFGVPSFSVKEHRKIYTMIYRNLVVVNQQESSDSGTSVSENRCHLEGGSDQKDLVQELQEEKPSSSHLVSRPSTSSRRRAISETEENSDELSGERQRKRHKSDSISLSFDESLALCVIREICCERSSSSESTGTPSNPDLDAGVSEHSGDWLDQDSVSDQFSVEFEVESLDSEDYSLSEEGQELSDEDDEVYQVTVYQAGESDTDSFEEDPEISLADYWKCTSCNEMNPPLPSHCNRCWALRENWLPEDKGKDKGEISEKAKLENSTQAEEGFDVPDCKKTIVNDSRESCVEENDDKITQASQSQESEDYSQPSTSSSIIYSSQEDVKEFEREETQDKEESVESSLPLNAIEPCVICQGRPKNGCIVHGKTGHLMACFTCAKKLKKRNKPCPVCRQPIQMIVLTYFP
SKKanGAS inh: S. pyogenes SKKanGAS growth inhibitors in kanamycin, primary screen, streptokinase expression inhibitor project, SKKanGAS strain, BacTiter-Glo luminescence. 300,000 tested, 1.3% active. inhibition, % at 7.5 µM. 6 h;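 active = mean replicate score, as percent of positive control median, at least 50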;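 note: strain carries kanamycin resistance gene driven by streptokinase promoter and grows in 40 µg/ml kanamycin; loss of luminescence reflects streptokinase promoter inhibition or plain growth inhibition; 0% = median of DMSO wells and 100% = positive control at its reference dose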
MPTP block: mitochondrial permeability transition pore inhibitors, primary screen, biochemical, isolated mouse mitochondria, absorbance | inhibition, % at 10 µM | 360,000 tested, 1.4% active | Ca2+ swelling absorbance, 30 min;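 active = inhibition of 50% or more, scaled per plate between neutral and stimulator controls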;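 note: 0% = DMSO wells given calcium and 100% = 1 mM EGTA wells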
Calb FLC: C. albicans growth inhibition with fluconazole, primary screen, CaCi-2 strain, Alamar Blue fluorescence | growth inhibition, % (test concentration not listed) | 300,000 tested, 0.57% active | AID 1979, 2009 | C. albicans CaCi-2 (fluconazole-resistant clinical isolate) + fluconazole, 48 h;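 active = growth inhibition above about 58% in most replicates, limit read from the data, passing the limit was not always enough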;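 note: all wells also contain fluconazole at 8 µg/ml as a sub-toxic cotreatment; 0% = median of DMSO wells and 100% = median of geldanamycin control wells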
* marks the source's active call; other numbers are inactive results; . = no result given. A selection: hits, their analogues and other compounds. The true share with any hit is near 5.4%.

SMILES	Beta cell apopt	CSC inhib	Mdm2 MdmX PPI	SKKanGAS inh	MPTP block	Calb FLC
Cc1ccc2c(CC(=O)NNC(=O)c3ccncc3)coc2c1	-2.7	-1.9	-5.2	-2.4	-1.5	-3.3
CCc1ccccc1NC(=O)NNS(=O)(=O)c1cc(C)ccc1C	-13.4	-3.2	-3.1	51.2*	-1.1	11.6
O=C(Cc1cccs1)N/N=C\c1ccc([N+](=O)[O-])s1	93.9*	-1.3	41.1	-1.2	-0.5	8.2
CC(C)[C@]1(c2ccccc2)ON(c2ccccc2C(F)(F)F)C1=O	1.5	-19.8	39.9	.	.	.
CCn1nc(CC(=O)O)c2ccccc2c1=O	-0.4	2.5	0.5	-0.2	-2.1	-20.7
O=C(CCC1CCCC1)c1c(O)c2ccccc2oc1=O	7.3	40.3	29.6	54.2*	11.7	-4.1
CN1CCN(NC(=O)c2cc(-c3cccc(Cl)c3)nc3ccccc23)CC1	1.9	-4.7	18.0	2.8	2.1	-0.7
Cc1cc(C)c(S(=O)(=O)ON2C(=O)c3ccccc3C2=O)cc1C	24.0	10.4	2.5	22.8	0.4	19.9
COc1cc(OC)cc(C(=O)Nc2nc3ccccc3[nH]2)c1	3.5	4.7	-44.5	59.0*	-5.0	-13.4
O=[N+]([O-])c1ccccc1/C=C/CN1CCCCC1	0.0	0.0	8.9	4.2	0.6	2.8
OCCNc1nc(Nc2cc(Cl)ccc2OC2CCCC2)nc(N2CCCC2)n1	-2.9	60.2	48.8	67.5*	1.0	26.9
Cc1nn(-c2ccccc2)c2nc(N)c(C#N)c(-c3ccc(C(C)(C)C)cc3)c12	7.2	93.6*	31.4	42.0	4.8	16.2
Cc1cccc(C(=O)NNC(=S)NC(=O)c2ccccc2)c1	16.9	24.7	36.3	96.4*	27.7	0.9
Cc1ccc(CNC(=O)CCc2nnc(Cc3ccc(-c4ccccc4)cc3)o2)o1	.	-0.1	7.8	4.6	-1.6	7.5
CCn1c(=O)c(C(=O)Nc2ncccc2C)c(O)c2ccccc21	3.3	.	42.3	17.6	-0.5	96.1*
Oc1ccc(F)cc1-c1cc(-c2ccc3c(c2)OCCO3)n[nH]1	11.6	41.7	-99.8	55.9*	4.0	7.9
CSc1ccc(NC(=O)C2(C)CCN2C(=O)Cc2ccc(C(C)(C)C)cc2)cc1 (configuration not stated)	.	.	.	.	-0.5	.
CN1c2ccsc2C(O)=C(C(=S)Nc2ccc(F)c(Cl)c2)S1(=O)=O	.	33.3	-3.0	29.4	44.9	-1.5
CC(=O)N1N=C(c2ccc(C)o2)CC1c1cccc(F)c1 (configuration not stated)	-7.5	-10.8	-5.7	-2.0	0.2	2.3
O=C(NNC(=O)c1cc2cc(Br)ccc2oc1=O)c1ccc(O)cc1O	4.7	77.0*	15.8	8.6	5.5	-8.3
CC(=O)O[C@H]1CC[C@]2(C)[C@H]3CC=C4[C@@H]5[C@@H](C)[C@H](C)CC[C@]5(C(=O)O)CC[C@@]4(C)[C@]3(C)CC[C@H]2C1(C)C	15.4	-16.5	35.0	107.2*	.	3.7
Cc1ccc(-c2c[n+](CC(=O)N3c4ccccc4Sc4ccccc43)c3n2CCC3)cc1	.	-6.4	20.1	6.4	8.1	109.1*
CCCN(CC1CC1)c1nc(C)nc(Nc2c(Cl)cc(Cl)cc2Cl)c1Cl	.	86.2*	41.1	89.2*	0.0	-5.1
O=C(Oc1c(Cl)cc(Cl)c2cccnc12)c1cccc([N+](=O)[O-])c1	65.1	176.8*	49.7	88.3*	2.3	103.6*
COc1ccc(/C=C/C(=O)NC(=S)NNC(=O)c2cccnc2)cc1	7.5	12.7	-13.5	60.1*	1.7	-14.9
SMILES	Beta cell apopt	CSC inhib	Mdm2 MdmX PPI	SKKanGAS inh	MPTP block	Calb FLC
Cc1cccc(-c2oc3ccccc3c2C#CCCO)c1	-3.5	89.5*	13.1	2.9	1.1	-11.3
COC(=O)c1cc(Nc2cc(C)c3ccc(O)cc3n2)cc(C(=O)OC)c1	11.2	1.8	26.7	15.7	4.8	-2.1
COc1ccc(/C=C/C(=O)NC(=S)NNC(=O)[C@H]2C[C@@H]2c2ccccc2)cc1OC	6.1	0.3	29.9	63.2*	5.5	.
O=C(NC(=S)N(Cc1ccccc1)Cc1ccccc1)c1ccccc1F	15.0	34.8	8.3	94.2*	1.4	16.3
CNC(=O)c1sc(N2N=C3/C(=C/c4ccccc4)CCCC3C2c2ccccc2)nc1C (configuration not stated)	97.9*	51.0	34.1	39.8	-1.0	17.8
CCOC(=O)c1ccc(NCC(O)COc2ccccc2)cc1 (configuration not stated)	-5.3	2.2	10.1	-10.4	0.1	-9.5
CCOc1ccc(OCCn2c(=S)[nH]c3c(N)ncnc32)cc1	-9.5	-62.0	7.3	-4.9	-0.5	-4.6
CCC(=O)c1ccc(OC(=O)c2cnccn2)cc1	-9.8	-17.5	7.4	4.5	-0.1	-0.3
O=C(CNC(=O)c1ccccc1Br)N/N=C\c1cc([N+](=O)[O-])cc(Br)c1O	-5.8	26.7	23.8	58.7*	-5.4	-14.2
COC(=O)Nc1ccc(S(=O)(=O)NCCCCCC(=O)O)cc1	1.5	-4.3	-13.2	-1.4	-0.6	-1.9
O=C(O)c1cnc(-c2ccccc2)nc1Sc1ccc(Cl)cc1	0.9	17.3	-1.3	9.4	9.6	98.7*
COc1ccc(/C(C)=N/Nc2cccc(C(=O)O)c2)cc1OC	-0.6	-6.1	12.7	3.8	-0.3	-2.7
O=C(NCc1cccnc1)c1ccc([N+](=O)[O-])cc1	103.3*	-21.3	17.6	-2.0	0.6	-6.7
COc1cc(C)c(NC(=O)C(=S)NCCc2ccccc2)cc1C	0.3	23.5	6.2	13.7	5.7	-5.3
Cc1cc(C)nc(N/N=C2/CCCC/C2=C\c2ccccc2)n1	77.8*	3.7	9.4	33.5	-0.2	-1.8
S=c1[nH]nc(-c2cc(-c3ccccc3)n[nH]2)n1/N=C/c1ccc(Br)s1	-10.5	52.9	-13.3	59.5*	6.2	11.5
COc1ccc(-c2noc3c2-c2nc(-c4ccccc4C)sc2CC3)cc1	1.1	75.8*	41.4	0.5	.	-0.4
C/C(=N/Nc1ccc(C)cc1)C1(C)N(O)C(C)(C)C(c2ccco2)=[N+]1[O-] (configuration not stated)	-4.7	-6.2	8.8	-6.5	2.3	111.9*
O=C(O)CCCn1cc(NC(=O)c2ccc(F)cc2)cn1	-4.4	3.1	20.9	-0.5	-2.7	3.6
O=C(COc1ccc([N+](=O)[O-])cc1)NCc1cccnc1	-5.8	-23.1	-1.8	-4.1	-0.6	-0.5
Cc1ccc([C@H]2C[C@@H](n3cc(-c4ccc(F)cc4)nn3)[C@H](O)CN2CC2CCCCC2)cc1	.	.	.	.	3.6	.
Fc1ccc(CNCC2CCCO2)cc1 (configuration not stated)	.	.	-7.0	-0.1	0.0	6.1
